Records with an inconclusive call do not appear. Where a call stands in place of a potency, no number is given. Calls of active or inactive are those of the source. The call rests on the fitted dose curve; in most records, active means well fitted cell-killing curve with a large enough effect; inconclusive means small, poorly fitted or top-dose-only effect, or effect the other way; inactive means flat fitted curve, though single readings scatter.
Tested on: JEG-3
Assay: Primary qHTS to identify gynecologic anti-cancer compounds using libraries of approved drugs and bioactive compounds (AID 1345084); further: nearly all actives have a fitted effect of over 55% in size
Conditions: Gynecologic cancer cell panel viability, ATPlite luminescence, 48 h; series mostly up to 57.5 µM
Procedure, shortened: (§1)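 Five-concentration response, 48 h; readout is ATP-driven luciferase luminescence.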
Potency means the concentration at half of the fitted maximal effect.

SMILES | Potency | activity change, negative = cytotoxicity
Cc1cc(-c2nc3cc(F)ccc3s2)ccc1NC(=O)[C@@H](N)CCCCN | 14.1 µM (active) | –
Cc1ccccc1CN1CCn2c1nc1c(c2=O)CN(Cc2ccccc2)CC1 | inactive | –
C=C(C)C(=O)O[C@H]1/C(C=O)=C\CC/C(CO)=C/[C@H]2OC(=O)C(=C)[C@@H]2[C@@H]1OC | inactive | –
C[C@@H]1CC[C@]2(C(=O)O)CC[C@]3(C)C(=CCC4[C@@]5(C)CC[C@H](O)[C@](C)(C(=O)O)C5CC[C@]43C)C2[C@]1(C)O (stereo partly drawn) | inactive | –
COc1ccnc(CS(=O)c2nc3cc(OC(F)F)ccc3[nH]2)c1OC (stereo not drawn) | inactive | –
COc1ccc(-c2cnc3c(-c4cccc5ncccc45)cnn3c2)cc1 | inactive | –
CC(C)(C)OC(=O)c1ncn2c1C(C)(C)Nc1ccccc1-2 | inactive | –
CN1CCN(C(=O)CN[C@@H]2C[C@H]2c2ccc(OCc3ccccc3)cc2)CC1 | inactive | –
CC(=O)OC/C(=C/C(=O)O)CC[C@@H]1C(C=O)=CC[C@@H]2C(C)(C)CCC[C@@]12C | inactive | –
O=C(COc1ccc2ccccc2c1Br)Nc1cccnc1 | inactive | –
O=C(Nc1ccc2[nH]c(=O)oc2c1)C(=O)N1CCC(Cc2ccc(F)cc2)CC1 | inactive | –
CC(=O)OC[C@]12[C@H](OC(C)=O)C(=O)[C@@H]3[C@@H](O)[C@@]14O[C@@]3(C)COC(=O)c1cccnc1[C@@H](C)[C@H](C)C(=O)O[C@@H]([C@H](O)[C@@H]2OC(C)=O)[C@]4(C)O | inactive | –
CCOc1ccc(-n2c(C(C)N(Cc3cccnc3)C(=O)Cc3ccc(F)c(C(F)(F)F)c3)nc3ncccc3c2=O)cc1 (stereo not drawn) | inactive | –
C=C1C(=O)OC2/C=C(\CO)CC/C=C(\C=O)C(O)C(OC(=O)C(C)CC)C12 (stereo not drawn) | inactive | –
Cc1ccc(N2CCN(S(=O)(=O)N3CCCCC3)CC2)c(C)c1 | inactive | –
C1=C/COCc2cc(ccc2OCCN2CCCC2)Nc2nccc(n2)-c2cccc(c2)COC/1 | 11.2 µM (active) | –
Cn1ncnc1[C@@H]1c2n[nH]c(=O)c3cc(F)cc(c23)N[C@H]1c1ccc(F)cc1 | inactive | –
O=C(Cc1c(F)cccc1F)Nc1cc(OCc2ccc(Cl)cc2)ccn1 | inactive | –
CCOc1ccc(-n2c([C@@H](C)N(Cc3cccnc3)C(=O)Cc3ccc(OC(F)(F)F)cc3)nc3ncccc3c2=O)cc1 | inactive | –
C=C(C)C1=C[C@@]2(C)C(=CC1=O)CC[C@@H](O)[C@@H]2C | inactive | –

SMILES | Potency | activity change, negative = cytotoxicity
C=C1/C(=C/C=C2\CCC[C@]3(C)[C@@H]([C@H](C)/C=C/[C@H](O)C4CC4)CC[C@@H]23)C[C@@H](O)C[C@@H]1O | inactive | –
CC(C)(C)c1ccc(C(=O)Nc2cc(Cl)c(Br)cc2C(=O)O)cc1 | inactive | –
COc1c(C(O)CC(C)C)ccc2c1C(=O)OCc1cc(C)cc(O)c1O2 (stereo not drawn) | inactive | –
O=C(NCC1(c2nc(-c3ccccc3)cs2)CCOCC1)c1cccc(-c2noc(C(F)(F)F)n2)c1 | inactive | –
C/C=C/C=C/c1cc2c(C=O)c(O)c(CC=C(C)C)cc2o1 | inactive | –
Cc1ccc(N2CCN(CCC3NC(=O)c4ccccc43)CC2)cc1C (stereo not drawn) | inactive | –
CC(C)NC(=O)N1CC[C@H](N=C2Nc3cc(F)ccc3N(CC(F)F)c3ccc(Cl)cc32)C1 | – | 13.8% [at 11.6 µM] (inactive)
COc1ccc(CCO[C@@H]2O[C@H](CO[C@H]3OC[C@](O)(CO)[C@H]3O)[C@@H](OC(=O)/C=C/c3ccc(O)c(O)c3)[C@H](O[C@@H]3O[C@@H](C)[C@H](O)[C@@H](O)[C@H]3O)[C@H]2O)cc1OC | inactive | –
CC(=O)OC1CC(C)C2(CCC3(CC(=O)OC3O)O2)C2(C)CCCC(C)(C)C12 (stereo not drawn) | inactive | –
Cc1noc(-c2ccc(-c3ccc(CC(=O)O)cc3)cc2)c1NC(=O)O[C@H](C)c1ccccc1Cl | inactive | –
CN1CCN(c2ccc(-c3cccc(CN4CCOCC4)c3)cc2NC(=O)c2c[nH]c(=O)cc2C(F)(F)F)CC1 | inactive | –
COc1cc(N(C)CCN(C)C)c(N)cc1Nc1nccc(-c2cn(C)c3ccccc23)n1 | inactive | –
C=C1/C(=C/C=C2\CCC[C@@]3(C)C2CCC3[C@H](C)/C=C/[C@@H](O)C2CC2)C[C@@H](O)C[C@@H]1O (stereo partly drawn) | inactive | –
CC(C)C(C)C(O)C1CC23CC(=O)C4(O)C(=C2CCC3C1C)C=CC1(O)CC(O)CCC14C (stereo not drawn) | inactive | –
O=C(NCC1CCN(Cc2cccc(Cl)c2)CC1)[C@@H]1CCCN(c2ncnc3c2nc2n3CCCC2)C1 | inactive | –
C=CC1(C)CC(O)C(C(=C)C(=O)OC)C(O)C1C(=C)CO (stereo not drawn) | inactive | –
C=C[C@](C)(O)CC[C@H]1C(C)=CC(=O)[C@H]2C(C)(C)CCC[C@]12C | inactive | –
Cn1c(SCC(=O)N2CCC[C@H]2C(=O)Nc2ccccc2-c2ccccc2)nc2ccccc21 | inactive | –
Cn1ncc2cc(-c3cnc(N)c(Cl)c3N3CCC4(CCNC4=O)CC3)ccc21 | inactive | –

Tested on: OV90
Assay: as above
Conditions: Gynecologic cancer cell panel viability, ATPlite luminescence, 48 h; series mostly up to 57.5 µM
Procedure, shortened: as §1

SMILES | Potency | activity change, negative = cytotoxicity
Cc1cc(-c2nc3cc(F)ccc3s2)ccc1NC(=O)[C@@H](N)CCCCN | 8.91 µM (active) | –
Cc1ccccc1CN1CCn2c1nc1c(c2=O)CN(Cc2ccccc2)CC1 | inactive | –
C=C(C)C(=O)O[C@H]1/C(C=O)=C\CC/C(CO)=C/[C@H]2OC(=O)C(=C)[C@@H]2[C@@H]1OC | inactive | –
C[C@@H]1CC[C@]2(C(=O)O)CC[C@]3(C)C(=CCC4[C@@]5(C)CC[C@H](O)[C@](C)(C(=O)O)C5CC[C@]43C)C2[C@]1(C)O (stereo partly drawn) | inactive | –
COc1ccnc(CS(=O)c2nc3cc(OC(F)F)ccc3[nH]2)c1OC (stereo not drawn) | inactive | –
COc1ccc(-c2cnc3c(-c4cccc5ncccc45)cnn3c2)cc1 | inactive | –
CC(C)(C)OC(=O)c1ncn2c1C(C)(C)Nc1ccccc1-2 | inactive | –
CN1CCN(C(=O)CN[C@@H]2C[C@H]2c2ccc(OCc3ccccc3)cc2)CC1 | inactive | –
CC(=O)OC/C(=C/C(=O)O)CC[C@@H]1C(C=O)=CC[C@@H]2C(C)(C)CCC[C@@]12C | inactive | –
O=C(COc1ccc2ccccc2c1Br)Nc1cccnc1 | inactive | –
O=C(Nc1ccc2[nH]c(=O)oc2c1)C(=O)N1CCC(Cc2ccc(F)cc2)CC1 | inactive | –
CC(=O)OC[C@]12[C@H](OC(C)=O)C(=O)[C@@H]3[C@@H](O)[C@@]14O[C@@]3(C)COC(=O)c1cccnc1[C@@H](C)[C@H](C)C(=O)O[C@@H]([C@H](O)[C@@H]2OC(C)=O)[C@]4(C)O | inactive | –
CCOc1ccc(-n2c(C(C)N(Cc3cccnc3)C(=O)Cc3ccc(F)c(C(F)(F)F)c3)nc3ncccc3c2=O)cc1 (stereo not drawn) | inactive | –
C=C1C(=O)OC2/C=C(\CO)CC/C=C(\C=O)C(O)C(OC(=O)C(C)CC)C12 (stereo not drawn) | inactive | –
Cc1ccc(N2CCN(S(=O)(=O)N3CCCCC3)CC2)c(C)c1 | inactive | –
C1=C/COCc2cc(ccc2OCCN2CCCC2)Nc2nccc(n2)-c2cccc(c2)COC/1 | 17.8 µM (active) | –
Cn1ncnc1[C@@H]1c2n[nH]c(=O)c3cc(F)cc(c23)N[C@H]1c1ccc(F)cc1 | inactive | –
O=C(Cc1c(F)cccc1F)Nc1cc(OCc2ccc(Cl)cc2)ccn1 | inactive | –
CCOc1ccc(-n2c([C@@H](C)N(Cc3cccnc3)C(=O)Cc3ccc(OC(F)(F)F)cc3)nc3ncccc3c2=O)cc1 | inactive | –
C=C(C)C1=C[C@@]2(C)C(=CC1=O)CC[C@@H](O)[C@@H]2C | inactive | –

SMILES | Potency | activity change, negative = cytotoxicity
C=C1/C(=C/C=C2\CCC[C@]3(C)[C@@H]([C@H](C)/C=C/[C@H](O)C4CC4)CC[C@@H]23)C[C@@H](O)C[C@@H]1O | inactive | –
CC(C)(C)c1ccc(C(=O)Nc2cc(Cl)c(Br)cc2C(=O)O)cc1 | inactive | –
COc1c(C(O)CC(C)C)ccc2c1C(=O)OCc1cc(C)cc(O)c1O2 (stereo not drawn) | inactive | –
O=C(NCC1(c2nc(-c3ccccc3)cs2)CCOCC1)c1cccc(-c2noc(C(F)(F)F)n2)c1 | inactive | –
C/C=C/C=C/c1cc2c(C=O)c(O)c(CC=C(C)C)cc2o1 | inactive | –
Cc1ccc(N2CCN(CCC3NC(=O)c4ccccc43)CC2)cc1C (stereo not drawn) | inactive | –
CC(C)NC(=O)N1CC[C@H](N=C2Nc3cc(F)ccc3N(CC(F)F)c3ccc(Cl)cc32)C1 | – | 1.89% [at 11.6 µM] (inactive)
COc1ccc(CCO[C@@H]2O[C@H](CO[C@H]3OC[C@](O)(CO)[C@H]3O)[C@@H](OC(=O)/C=C/c3ccc(O)c(O)c3)[C@H](O[C@@H]3O[C@@H](C)[C@H](O)[C@@H](O)[C@H]3O)[C@H]2O)cc1OC | inactive | –
CC(=O)OC1CC(C)C2(CCC3(CC(=O)OC3O)O2)C2(C)CCCC(C)(C)C12 (stereo not drawn) | inactive | –
Cc1noc(-c2ccc(-c3ccc(CC(=O)O)cc3)cc2)c1NC(=O)O[C@H](C)c1ccccc1Cl | inactive | –
CN1CCN(c2ccc(-c3cccc(CN4CCOCC4)c3)cc2NC(=O)c2c[nH]c(=O)cc2C(F)(F)F)CC1 | inactive | –
COc1cc(N(C)CCN(C)C)c(N)cc1Nc1nccc(-c2cn(C)c3ccccc23)n1 | inactive | –
C=C1/C(=C/C=C2\CCC[C@@]3(C)C2CCC3[C@H](C)/C=C/[C@@H](O)C2CC2)C[C@@H](O)C[C@@H]1O (stereo partly drawn) | inactive | –
CC(C)C(C)C(O)C1CC23CC(=O)C4(O)C(=C2CCC3C1C)C=CC1(O)CC(O)CCC14C (stereo not drawn) | inactive | –
O=C(NCC1CCN(Cc2cccc(Cl)c2)CC1)[C@@H]1CCCN(c2ncnc3c2nc2n3CCCC2)C1 | inactive | –
C=CC1(C)CC(O)C(C(=C)C(=O)OC)C(O)C1C(=C)CO (stereo not drawn) | inactive | –
C=C[C@](C)(O)CC[C@H]1C(C)=CC(=O)[C@H]2C(C)(C)CCC[C@]12C | inactive | –
Cn1c(SCC(=O)N2CCC[C@H]2C(=O)Nc2ccccc2-c2ccccc2)nc2ccccc21 | inactive | –
Cn1ncc2cc(-c3cnc(N)c(Cl)c3N3CCC4(CCNC4=O)CC3)ccc21 | inactive | –

— PubChem BioAssay (NCATS)
